Data: PMC5540273 (PLoS ONE, 2017)

Legend:
Details in all cases: concentration: 1 μM, replicates: in singlicate; n = 1
SgK110 = tested on: SgK110
TAK1 = tested on: T1, TAK1
T1 construct: gene MAP3K7

TAOK1 = tested on: TAOK1
TAOK2 = tested on: TAOK2
TAOK3 = tested on: TAOK3
TBK1 = tested on: TBK1
TEC = tested on: TEC
TESK1 = tested on: TESK1
TGFBR1 = tested on: TGFBR1
TGFBR2 = tested on: TGFBR2
TIE1 = tested on: TIE1
TIE2 = tested on: T2, TIE2
T2 construct: gene TEK

TLK1 = tested on: TLK1
TLK2 = tested on: TLK2
TNIK = tested on: TNIK
TNK1 = tested on: TNK1
TNK2 = tested on: TNK2
TNNI3K = tested on: TNNI3K
TRKA = tested on: T3, TRKA
T3 construct: gene NTRK1

TRKB = tested on: TRKB
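Note: KINOMEscan kinase panel screen.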

Row | Compound | %Inh (SgK110) [%] | %Inh (TAK1) [%] | %Inh (TAOK1) [%] | %Inh (TAOK2) [%] | %Inh (TAOK3) [%] | %Inh (TBK1) [%] | %Inh (TEC) [%] | %Inh (TESK1) [%] | %Inh (TGFBR1) [%] | %Inh (TGFBR2) [%] | %Inh (TIE1) [%] | %Inh (TIE2) [%] | %Inh (TLK1) [%] | %Inh (TLK2) [%] | %Inh (TNIK) [%] | %Inh (TNK1) [%] | %Inh (TNK2) [%] | %Inh (TNNI3K) [%] | %Inh (TRKA) [%] | %Inh (TRKB) [%]
1 | Fc1ccc(-c2ncn(CCCNCc3ccccc3)c2-c2ccncc2)cc1 | 12 | 29 | 5 | 0 | 0 | 25 | 8 | 6 | 0 | 10 | 23 | 0 | 26 | 0 | 12 | 0 | 13 | 0 | 38 | 3
2 | COc1cc2c(Nc3cccc(NC(=O)c4ccccc4)c3)ncnc2cc1OCCCN1CCOCC1 [GSK223810] | 0 | 0 | 0 | 0 | 0 | 1 | 0 | 0 | 0 | 0 | 24 | 0 | 0 | 0 | 0 | 22 | 13 | 25 | 45 | 0
3 | Nc1n[nH]c2nnc(-c3ccccc3)cc12 [SB-517389] | 0 | 0 | 0 | 0 | 3 | 6 | 11 | 27 | 0 | 0 | 0 | 0 | 15 | 0 | 0 | 0 | 20 | 13 | 0 | 0
4 | Nc1nc(-c2ccc3c(N)n[nH]c3c2)cc(N2CCC[C@@H](C(=O)Nc3ccccc3)C2)n1.O=C(O)C(F)(F)F.O=C(O)C(F)(F)F [GSK2288359] | 0 | 5 | 0 | 0 | 0 | 31 | 0 | 18 | 22 | 0 | 0 | 0 | 15 | 10 | 0 | 0 | 1 | 5 | 0 | 0
5 | COc1ccc(Nc2nccc(N3CCC(NC(=O)Nc4ccc5c(c4)OCO5)C3)n2)cc1 (stereo not shown) [GSK1379745] | 2 | 0 | 0 | 0 | 0 | 18 | 9 | 12 | 8 | 0 | 19 | 0 | 18 | 0 | 1 | 0 | 14 | 11 | 64 | 41
6 | Cn1cc(-c2ccc3c(c2)CCN3C(=O)Cc2cccc(C(F)(F)F)c2)c2c(N)ncnc21 [GSK2606414] | 0 | 0 | 4 | 0 | 3 | 9 | 1 | 5 | 0 | 9 | 46 | 24 | 2 | 0 | 0 | 0 | 0 | 0 | 35 | 46
7 | Fc1cccc(COc2ccc(Nc3ncnc4nn5ccccc5c34)cc2Cl)c1 [GW689066] | 0 | 0 | 0 | 0 | 0 | 0 | 0 | 14 | 0 | 0 | 0 | 0 | 0 | 0 | 0 | 0 | 10 | 0 | 0 | 22
8 | CC(C)N1CCC(n2cnc(-c3ccc(F)cc3)c2-c2ccnc(N)n2)CC1 [SB-223132] | 0 | 0 | 0 | 0 | 0 | 50 | 6 | 23 | 25 | 0 | 0 | 96.9 | 5 | 0 | 11 | 3 | 0 | 4 | 0 | 0
9 | O=C(Nc1n[nH]c2nc(-c3ccco3)c(Br)cc12)c1ccc(CN2CCCC2)cc1.O=C(O)[C@H](O)[C@@H](O)C(=O)O [SB-742352] | 50 | 0 | 0 | 0 | 0 | 13 | 0 | 8 | 0 | 0 | 0 | 0 | 3 | 0 | 14 | 38 | 0 | 12 | 18 | 0
10 | O=c1cc(N2CCOCC2)nc2n(Cc3cccc(Cl)c3)ccn12 [GSK2296823] | 0 | 0 | 0 | 0 | 0 | 38 | 1 | 0 | 0 | 0 | 16 | 0 | 0 | 0 | 0 | 0 | 28 | 1 | 0 | 0
11 | Cc1cccc(-c2nc(Nc3ccc4[nH]nnc4c3)c3ccccc3n2)n1 [GW867587] | 19 | 0 | 0 | 0 | 0 | 14 | 0 | 0 | 32 | 0 | 0 | 0 | 0 | 0 | 0 | 24 | 0 | 0 | 0 | 0
12 | O=C(NCCCN1CCCC1=O)c1cnc(NCc2cc(Cl)ccc2Cl)nc1NC1CCNCC1 | 5 | 27 | 0 | 0 | 0 | 12 | 0 | 2 | 0 | 6 | 1 | 2 | 12 | 0 | 0 | 34 | 0 | 0 | 69 | 32
13 | COc1ccc(Nc2nccc(N3CCC(NC(=O)c4cccc(NC(C)=O)c4)C3)n2)cc1 (stereo not shown) [GSK1379732] | 10 | 0 | 0 | 0 | 0 | 0 | 0 | 26 | 4 | 0 | 0 | 0 | 0 | 0 | 0 | 0 | 7 | 7 | 37 | 40
14 | CCn1c(-c2ccncc2)nc2cnccc21 [SB-735216] | 0 | 20 | 15 | 13 | 18 | 17 | 7 | 24 | 0 | 0 | 0 | 12 | 0 | 0 | 0 | 1 | 13 | 0 | 27 | 41
15 | Cc1ccc(C)c(NC(=O)NCCNc2ccnc(Nc3ccc(F)cc3)n2)c1 [GSK1379878] | 0 | 0 | 0 | 0 | 0 | 7 | 0 | 32 | 0 | 0 | 0 | 0 | 1 | 0 | 0 | 0 | 9 | 0 | 10 | 0
16 | OCCOCCn1ccc2ncnc(Nc3ccc(Oc4cccc(Cl)c4)c(Cl)c3)c21 | 0 | 0 | 0 | 0 | 0 | 7 | 0 | 0 | 7 | 0 | 0 | 31 | 0 | 0 | 0 | 0 | 0 | 0 | 0 | 0
17 | CNc1nccc(-c2c(-c3ccc(F)cc3)ncn2CCCN2CCOCC2)n1 [SB-222516] | 7 | 0 | 0 | 0 | 0 | 5 | 33 | 10 | 0 | 16 | 0 | 0 | 0 | 0 | 0 | 4 | 0 | 0 | 0 | 19
18 | Cc1ccc(NC(=O)c2cccc(C#N)c2)cc1-c1ccc(C(=O)Nc2ccncc2)cc1 [GSK1398463] | 3 | 0 | 0 | 23 | 3 | 20 | 11 | 0 | 0 | 0 | 11 | 21 | 0 | 0 | 13 | 16 | 21 | 29 | 0 | 0
19 | Cl.Fc1ccccc1COc1ccc(Nc2ncnc3ccc(-c4nnc(C(F)(F)F)o4)cc23)cc1Cl [GW424170] | 0 | 0 | 0 | 0 | 0 | 7 | 5 | 29 | 0 | 0 | 0 | 0 | 4 | 0 | 0 | 0 | 0 | 0 | 3 | 6
20 | CC(C)(C)c1ccc(-n2cnc3c(N)ncnc32)cc1 [SKF-97263] | 0 | 10 | 6 | 0 | 8 | 15 | 12 | 0 | 0 | 6 | 14 | 0 | 0 | 0 | 0 | 5 | 10 | 12 | 18 | 0
